This is a sample that favours compounds with a hit; in the whole collection about 11% have one here.
Pf growth 48h – P. falciparum growth inhibition at 48 hours (one generation); P. falciparum luciferase growth in erythrocytes, 48 h; Potency, µM (highest dose often 28.7 µM), for inactives: at the highest dose activity change, negative = inhibition, actives largely listed as inhibitors; 310,000 tested, 5.9% active; AID 504832
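Here the parasites carry a stable luciferase gene and grow inside erythrocytes in Albumax-based RPMI medium with compound for one erythrocytic cycle. Activity is scored as loss of luminescent signal.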
HCV inh – HCV inhibition. Huh7.5.1 HCVcc-Cre infection, luciferase reporter, 44 h. Potency, µM (doses to about 41.8 µM), for inactives: at the top dose activity change, negative = inhibition, hits mostly inhibitors. 340,000 tested, 3.4% active
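After 44 h co-culture of compound, cells and HCVcc-Cre (~0.5 moi), substrate is added for 15 min at room temperature and luciferase measured over 15 sec. Cells were seeded at 1,000/well and pre-cultured 4 h.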
AMA1 RON2 block – inhibitors of Plasmodium falciparum AMA1-RON2 interaction; 360,000 tested, 0.2% active; Potency, µM (doses to about 58.2 µM), for inactives: at the top dose activity change, negative = inhibition, usual class: inhibitors; AlphaScreen AMA1-biotinylated RON2 peptide binding; AID 720542;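 note: 0% = vehicle wells and -100% = peptide control; nearly all actives have a fitted effect of over 45% in size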
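AMA1 (3D7) with his tag at 25 nM final met compounds first, then biotinylated RON2 peptide at 25 nM; detection used donor plus acceptor beads, 10 µg/mL apiece, read by AlphaScreen after 30 min at room temperature.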
Pf growth 96h – inhibits malaria parasite growth, 96 h; P. falciparum luciferase reporter growth, 96 h; Potency, µM (series often up to 28.7 µM), for inactives: at the highest dose activity change, negative = inhibition, most hits filed as inhibitors; 320,000 tested, 6.9% active
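Cell-based qHTS: luciferase-tagged P. falciparum in erythrocytes (2% hematocrit, 0.05% parasitemia final) incubated with compounds for 96 hours, 37 C, 5% CO2; luciferase detection reagent then added and luminescence measured.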
The depositor's hits bear a star; ? = inconclusive; nt = no result shown; [ ] = remark or other dose. Calls come from the whole dose curve; as a rule, active = well fitted curve in the direction sought with a large enough effect; inconclusive = small, poorly fitted or top-dose-only effect, or another doubt; inactive = no such curve, though single readings can be large; an effect the other way counts as inactive or inconclusive. Unless noted, % is set by controls: 0 for no effect and ±100 for the full control effect; potency is the fitted concentration of half-maximal effect.

SMILES	Pf growth 48h	HCV inh	AMA1 RON2 block	Pf growth 96h
CCn1cc(C(=O)NC(C)CCc2ccccc2)c(=O)c2cc(S(=O)(=O)N(C)C)ccc21 (centres undefined)	6.6µM*	-6%	4%	43%
O=S(=O)(c1ccc2ccccc2c1)N1CCN(C(=S)Nc2ccccc2F)CC1	1.7µM*	-12%	36%	3.3µM*
CCC(C)c1ccc(O)c(NC(=O)c2cncc(Br)c2)c1 (centres undefined)	1µM*	?	0%	-22%
CN(C)CCOCCOc1ccc(Cl)cc1C(C)(C)C	?	?	?	484%
COc1ccccc1NCCC(=O)OCC(=O)NC1CCCCCC1	26%	-1%	12%	50%
O=C(O)c1ccc(CSCc2ccccc2Cl)o1	15%	0%	-2%	27%
CCCS(=O)(=O)c1nc(S(=O)(=O)c2ccc(C)cc2)c(N2CCCCC2)s1	nt	nt	-6%	nt
O=C(NC(=S)NCC1CCCO1)C(c1ccccc1)c1ccccc1 (centres undefined)	0%	3%	-1%	?
COc1ccc(C)cc1NC(=O)c1cc(S(=O)(=O)N2CCCCC2)ccc1N1CCOCC1	12µM*	?	0%	?
CN1CCN(S(=O)(=O)c2cccc(C(=O)NCc3ccccc3Cl)c2)CC1	6%	-5%	-7%	?
CC(C)c1ccc(NC(=O)c2n[nH]c(=O)c3ccccc23)cc1	108%	13%	21%	8.3µM*
COc1ccccc1C/C(N)=N/OC(=O)c1ccc(C)c([N+](=O)[O-])c1	?	?	-12%	?
Cc1nnc2n(C3CCCCC3)c(=O)c3c4c(sc3n12)CCC4	-2%	nt	nt	3.3µM*
COc1ccc(OC)c(NC2c3ccccc3C(=O)N2Cc2ccc3c(c2)OCO3)c1 (centres undefined)	nt	-18%	16µM*	?
Clc1ccc2c(NCc3cccs3)ncnc2c1	nt	?	-3%	23%
Cc1nc(-c2ccncc2)nc(NCCNc2ccc(C(F)(F)F)cn2)c1Cl	3.7µM*	?	-12%	2.3µM*
COc1ccc(N2CCN(S(=O)(=O)c3c(C)nc4sccn4c3=O)CC2)cc1	5%	8%	-15%	4.1µM*
COc1ccc2[nH]c(=O)c(CN(CCO)S(=O)(=O)c3c(C)ccc4nsnc34)cc2c1	5%	11%	5%	nt
C1CCc2c(nnc3c2-c2nonc2CC3)C1	9%	15%	8%	2.1µM*
COc1ccc(NC(=S)/N=C(\N)Nc2nc(C)c3ccccc3n2)cc1	?	?	22%	2.9µM*
CCOC(=O)c1c(Cc2ccccc2)c[nH]c1C	32%	9%	0%	4%
O=C(O)CCn1cc(C2CC(c3ccccc3)=NN2c2ccccc2)c(-c2ccccc2)n1 (centres undefined)	?	21%	18%	-30%
C[C@]12C(=O)N(c3ccccc3)C(=O)N1[C@@H]1c3ccccc3OC[C@@H]1[C@H]2c1ccccc1	?	?	-1%	4%
COc1ccc2cc3c(N)nn(C(=O)c4ccc(F)cc4)c3nc2c1	?	-18%	0%	?
COc1ccc([C@@]2(C(C)C)ON(c3ccccc3C(F)(F)F)C2=O)cc1	0.33µM*	?	42%	0.29µM*
COc1cccc(C(=O)OCC(=O)N2CCc3ccccc3C2)c1OC	nt	?	-2%	nt
CCOC(=O)c1ccc(N2C(=O)[C@@H](c3ccccc3)[C@H]2c2ccccc2)cc1	10µM*	-6%	-5%	?
COc1ccccc1C1Nc2ccccc2NC2=C1C(=O)CC(C)(C)C2 (centres undefined)	-8%	25%	-10%	-24%
C=CCn1cc(C(=O)NCc2ccc3c(c2)OCO3)c(=O)c2cc(S(=O)(=O)N(CC)CC)ccc21	12µM*	?	5%	?
CC(C)(C)c1ccc(C(=O)N2CCCN(C(=O)c3ccc(C(C)(C)C)cc3)CC2)cc1	31%	-10%	17%[2.32 µM]	158%

Source: PubChem BioAssay (National Center for Advancing Translational Sciences (NCATS))
